In PubChem BioAssay (NCATS):
Inconclusive results are not listed. Entries that show only a call come without a potency. Values without a mark were called inactive. The source made the active and inactive calls. Calls follow the shape of the dose curve; as a rule, active = well fitted activation curve with a large enough effect; inconclusive = small, poorly fitted or top-dose-only effect; inactive = flat fitted curve, though single readings scatter.

Assay: Primary redox qHTS assay for identification of artifact compounds. (AID 1845223)
Details: Amplex Red/HRP redox cycling with DTT, fluorescence; series mostly up to 53.8 µM
Procedure, shortened: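 Amplex Red (25 uM) and HRP (250 mU/mL) in HBSS, with compounds for 15 min, then 250 uM DTT for 30 min, room temperature, dark. Fluorescence 525/598 nm read; normalized to DMSO and 10 uM DA3003; Hill fit.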

Row | Compound | Potency | redox activity (% of DA3003)
1 | O=C(O)Cn1nnc(-c2ccc(CN(CCCCOc3ccc(CN4CCCC4)cc3)CCc3ccccc3)cc2)n1 | inactive | –
2 | CC(=O)NCC1CN(c2ccc(-c3ccc(CNCc4cn[nH]n4)cc3)c(F)c2)C(=O)O1 (centres undefined) | inactive | –
3 | CN1C(=O)N(c2cc(Cl)cc(Cl)c2)C(=O)[C@@]1(C)Cc1ccc(Br)cc1 | inactive | –
4 | COC(=O)C1C(c2ccc(O)cc2)C(C(=O)O)C1c1ccc(O)cc1 (centres undefined) | inactive | –
5 | C/C=C1/C[N+](C)([O-])C2Cc3c([nH]c4ccccc34)C(=O)CC1C2C(=O)OC (centres undefined) | inactive | –
6 | CC(=O)NC1C(OC2CCC3(C)C(CCC4(C)C3CC=C3C5CC(C)(C)CCC5(C(=O)O)C(O)CC34C)C2(C)C)OC(CO)C(O)C1O (centres undefined) | inactive | –
7 | O=C(/C=C/c1ccc(O)c(O)c1)OC[C@H]1O[C@@H](OC2CCCCC2O)[C@H](O)[C@@H](O)[C@@H]1O (some centres undefined) | inactive | –
8 | CC1=CCC(O)C2(C)CCC3C(C)C(=O)OC3C12 (centres undefined) | inactive | –
9 | C=C(CCO[C@@H]1O[C@H](CO)[C@@H](O)[C@H](O)[C@H]1O)C(=O)O | inactive | –
10 | CC(C)(C)NS(=O)(=O)c1ccc(-c2ccc3[nH]nc(N)c3c2)cc1 | inactive | –
11 | CC(C)=CCc1c(O)cc2oc3cc(C)cc(O)c3c2c1C | inactive | –
12 | C/C=C(\C)C(=O)OCC1OC(OC2OC(CO)C(O)C(O)C2O)C(O)C(O)C1O (centres undefined) | inactive | –
13 | CCCNCCOc1ccc(NC(=O)c2c[nH]c3c2C(=O)CCC3)cc1F | inactive | –
14 | O=C(/C=C/c1ccc(O)cc1)OC[C@H]1O[C@@H](O/C(=C\c2ccccc2)C(=O)O)[C@H](O)[C@@H](O)[C@@H]1O | inactive | –
15 | CC1(C)CC[C@]2(C(=O)OC3OC(CO)C(O)C(O)C3O)CC[C@]3(C)C(=CCC4[C@@]5(C)C[C@@H](O)[C@H](OC6OC(C(=O)O)C(O)C(O)C6O)C(C)(C)C5CC[C@]43C)[C@@H]2C1 (some centres undefined) | – | 1.95% [at 11.5 µM]
16 | C/C=C1/[C@H](O[C@@H]2O[C@H](CO)[C@@H](O)[C@H](O)[C@H]2O)OC=C2C(=O)O[C@@H]3C[C@@H](C(C)CO)[C@H](COC(=O)C[C@H]21)[C@H]3C (some centres undefined) | inactive | –
17 | CC(=O)OC/C(=C/C(=O)O)CC[C@@H]1C(C)=CC(=O)[C@@H]2C(C)(C)CCC[C@@]12C | inactive | –

Row | Compound | Potency | redox activity (% of DA3003)
18 | O=C(O)c1cc(C(F)(F)F)ccc1N1CC[C@H](OCc2ccccn2)C1 | inactive | –
19 | CC(NC(=O)CC(=O)O)C(=O)Nc1ccccc1C(N)=O (centres undefined) | inactive | –
20 | OC[C@H]1O[C@@H](OCc2ccccc2)[C@H](O)[C@@H](O)[C@@H]1O | inactive | –
21 | COc1cc(/C=C/C(=O)O[C@H]2[C@@H]3C=CO[C@@H](O[C@@H]4O[C@H](CO)[C@@H](O)[C@H](O)[C@H]4O)[C@@H]3[C@@]3(CO)O[C@@H]23)ccc1O | inactive | –
22 | COC(=O)C1=CO[C@@H](O[C@@H]2O[C@H](CO)[C@@H](O)[C@H](O)[C@H]2O)[C@H]2[C@@H]1[C@H](O)C[C@]2(C)O | inactive | –
23 | CNc1nc(Cc2ccccc2)nc2c1CCNC[C@@H]2C | inactive | –
24 | O=C(/C=C/c1ccc(O)cc1)OCC1OC(O)C(OC2OC(CO)C(O)C(O)C2O)C(O)C1O (centres undefined) | inactive | –
25 | CC1=C[C@H](O)[C@H]2C(C)(C)CCC[C@]2(C)[C@@]1(O)CO | inactive | –
26 | CC1CCCCCCCc2cc(O)cc(O)c2C(=O)O1 (centres undefined) | inactive | –
27 | COc1cc(O)c(C(=O)O)c(CCc2ccccc2)c1 | inactive | –
28 | COc1ccc([C@H]2OC[C@H]3[C@@H]2CO[C@@H]3c2ccc(O[C@@H]3O[C@H](CO)C(O)[C@H](O)[C@H]3O)c(OC)c2)cc1OC (some centres undefined) | inactive | –
29 | O=C(OCC1OC(Oc2ccc(O)cc2COC(=O)C2(O)C(O)CCC(=O)C2OC(=O)C2C=CCC2)C(OC(=O)C2C=CCC2)C(O)C1O)C1C=CCC1 (centres undefined) | inactive | –
30 | c1cc(-c2cc(C3CCNCC3)[nH]n2)ccn1 | inactive | –
31 | C=C1[C@H](OC(C)=O)[C@H]2[C@@H](OC(=O)c3ccccc3)[C@@H](C)C[C@]2(O)[C@@H](OC(C)=O)[C@H](C)/C=C/C(C)(C)C(=O)[C@H](OC(C)=O)[C@H]1OC(C)=O | inactive | –
32 | C[C@@H]1C[C@@H](O)[C@@]23CO[C@]2(CO)CCC[C@@H]3[C@@]12C[C@@H](c1ccoc1)OC2=O | inactive | –
33 | CC(C)(O)C1CC=C(C(=O)OC[C@H]2O[C@@H](OC(=O)C3=CCC(C(C)(C)O)CC3)[C@H](O)[C@@H](O)[C@@H]2O)CC1 (some centres undefined) | inactive | –
34 | Cc1ccc(-c2c(-c3nn(C)c4ncnc(N5CCC(N6CCCCC6)C5)c34)cnn2C)cc1 (centres undefined) | inactive | –
